± gives the standard deviation of the averaged measurements.
Tested on: Caenorhabditis elegans N2
Test: egg-laying rate relative to DMSO control (M9 buffer background) (fraction of control); higher = more egg-laying
Details: 60 µM, 1 h
Description: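 About 20 young-adult wild-type C. elegans (N2) per well in 96-well plates were exposed to 60 uM compound for 1 h at room temperature, either in M9 buffer (to find stimulators) or in 12.3 mM serotonin + 7.7 mM nicotine (NS, to find inhibitors). Eggs per worm per hour were counted by automated imaging and normalised to the mean of proximal DMSO control wells. Values average the primary screen and two retests of the worm-active (wactive) Egl modulators.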

| SMILES | egg-laying rate |
| --- | --- |
| CCOc1ccc(/C=C/[N+](=O)[O-])cc1 [wact-385] | 0.274 ± 0.14 |

Source: the supplement of paper PMC9402605
